The target of the first assay is PKLR. The assay is described as follows: pooled miR-30 sensor sort-seq; sequence = guide strand. Conditions: shRNA.
Take AATCATCATCTTCTGAGCCAGG: the sensor-assay potency score (higher = more potent) is -0.988.
Regarding ATGCTCTCCAGCATCTGTGTGG, the sensor-assay potency score (higher = more potent) is -1.11.
Still for that read-out and setting: the result for TTGCTGATGATCTTGATGCCGT reads -0.495; that for TCAATTTTGCTGATGATCTTGA, 0.666.
Sequence TGTGGCACAGACAACAGGCTTG registered a sensor-assay potency score (higher = more potent) of -0.0127.
Take TCGCTTGTCTCTGCCCTCGTTG: the sensor-assay potency score (higher = more potent) was -1.2.
TCGTGGTTCTCAATTTTGCTGA: the sensor-assay potency score (higher = more potent) is -0.424.
The same measure, in the same setting: the result for TAGCTCCTCAAACAGCTGCCGG reads -1.23.
The same measure, in the same setting: the result for TAGATGACAGTTATAGTCTCAG reads -0.0862.

The target of another assay is PLA2G4A. Described as above. The settings on record: shRNA.
Turning to TAGTCAGTGAATAACATTCATA, the sensor-assay potency score (higher = more potent) is -0.999.
Same read-out and setting: as for TTGTCTGAAAGTCTTCTCCTGA, the figure is 0.182; as for TAAAGCTGAATCACTCACCAAG, -0.42; as for TACAAGGTTGACATATACCAGG, -0.86.
In turn, TTTGCTTCCAAATAAGTCGGGA gave a sensor-assay potency score (higher = more potent) of 0.33.
On the same count and under the same terms, as for TTTGATAGTCACTTCCAGCATC, the figure is -0.254; as for TAGTTCTTCATTAATCTCCTCT, 0.214.
TATCACATCAATGTTGTTCAGA showed a sensor-assay potency score (higher = more potent) of 0.0915.
For the sequence TTTAAAGACATAGCACTCCTTC, the sensor-assay potency score (higher = more potent) was -0.0879.
For TGATTCATCATCACTGTCCGAG, the sensor-assay potency score (higher = more potent) is 0.0963.
With TTCTTCATTAATCTCCTCTGGC, the sensor-assay potency score (higher = more potent) is -0.109.
On the same count and under the same terms, as for TATCTTTTAACTTTCTGTGGTG, the figure is -0.296.

The next assay concerns the target PLA2G4F. Described as above. The settings on record: shRNA.
The sequence TAGTACTGTAGCCGCTCCGTGG came in with a sensor-assay potency score (higher = more potent) of -1.01.
Still for that read-out and setting: as for TTGCACATAGCAGTCGGCTTTG, the figure is -0.794; as for TTCTTGATAGCAGTGCATCCAG, -0.546; as for TGAACTCGCACCACTCTGCAAA, -0.822.
Consider TTGTTCTTGATAGCAGTGCATC, for which the sensor-assay potency score (higher = more potent) is -1.66.
Consider TAGAGTGTGGAGATGCACCAGG, for which the sensor-assay potency score (higher = more potent) is -0.214.
On the same count and under the same terms, the result for TATATTTGCATGATGTGGCCAC reads 0.329.
Still for that read-out and setting: as for TTTGTCGCTCCACACCTGGGGC, the figure is -1.27; as for TTGTTCAGGACGTTGTATCGAC, 0.0752.
TTGCAGGTAACAGATCCGGGGT showed a sensor-assay potency score (higher = more potent) of -0.679.
The same measure, in the same setting: as for TCGTCTGTGATATTCACACTGC, the figure is -0.569; as for TTGGCCACTATCCTAGTCTGGG, -0.525.

A further assay deals with PLA2R1. Described as above. Conditions: shRNA.
Take TAGTATCACAACCTACTTCTGC: the sensor-assay potency score (higher = more potent) was -0.635.
Same read-out and setting: the result for TTTTTCACTATGAAATACCTTG reads -0.37.
Still for that read-out and setting: as for TTTCTGAGCACAACTCTGGGTG, the figure is -0.349; as for TAATGCACTGTTATCAGCCTGA, 0.301; as for TTACTTTTAAATTTTATCCAGG, -0.532.
On the same count and under the same terms, as for TTTTGTAACAGAATCCACCATG, the figure is 0.0446.
With TTTTCTTCTAAATATACTGTAC, the sensor-assay potency score (higher = more potent) is -0.623.
Also: reference of the scale not given here.
